# The source made the active and inactive calls. Rule for the calls: active = hit-call score of the fitted dose curve at least 0.9, where 1 is the maximum; inactive = score below 0.9.
# Read-out: Cytochrome P450 3A4 (Homo sapiens) (UniProt P08684)
# Assay: LTEA_HepaRG_CYP3A4: Life Technologies and Expression Analysis (LTEA) Assay for CYP3A4 using HepaRG (AID 2283487)
# Conditions: mRNA level, 48 h; actives raise or lower the signal
# Method: LTEA_HepaRG is a cell based, multiplexed-readout assay that uses HepaRG, a human liver cell line, with measurements taken at 48 hours after chemical dosing on a 96-well plate.LTEA_HepaRG_CYP3A4 is one of 102 assay component(s) measured in the LTEA HepaRG cell culture assay. It is a marker of NR mediated metabolism.Data from the assay component LTEA_HepaRG_CYP3A4 was analyzed into 1 endpoint. This assay endpoint, LTEA_HepaRG_CYP3A4, was analyzed with bidirectional fitting relative to DMSO as the negative control and baseline of activity. Using a type of inducible reporter, measures of mRNA induction for gain or loss-of-signal activity can be used to understand regulation of transcription factor activity. To generalize the intended target to other relatable targets, this assay endpoint is annotated to the cyp intended target family, where the subfamily is xenobiotic metabolism.
# A total of 1060 chemcials from the ToxCast library were tested in eight-point concentration-response experiments. Cell culture and cytotoxicity assays were conducted at Thermo Fisher Scientific's Custom Services facility (Madison, WI). A single lot of human HepaRG cells (Thermo Fisher Scientific, Frederick, MD) was used for the cell culture experiments. 96-well format collagen type I coated plates of human HepaRG cells were prepared using established methods. Briefly, cryopreserved HepaRG cells were thawed, plated at a density of approximately 100,000 cells/well in HepaRG Thaw, Plate, and General Purpose media (HPRG770, Thermo Fisher Scientific), and incubated for 48 hours. 0.5% DMSO was selected as vehicle control to balance the requisite need of DMSO in HepaRG cultures to maintain differentiation (for example, baseline metabolism, proportions of hepatocytes vs. cholangiocytes), while enabling further hepatic receptor pathway activation (for example, PXR and CAR) in response to chemical exposure. 48 hours after plating, the culture medium was replaced with HepaRG Serum-Free Incudtion Media. Cells were exposed to each test chemical in duplicate and maintained in CO2 incubators for another 48 hours. Chemical plates were thawed to room temperature and 200x concentrations of treatment groups were prepared. 8-point conentration-reponse curves were made with the highest exposure at 100 uM, followed by half-log dilutions, all in 0.5% DMSO. Each test plate contained variouse controls, induction positive controls (1mM phenobarbital), cytotoxicity positive controls ([…] aflatoxin B1), vehicle controls (0.5% DMSO), and total lysis controls (0.5% DMSO). Cell morphology images were taken using an Essen IncuCyte FLR automated microscope, with six 96-well plates imaged in about 24 minutes. Images were captured and exported and JPEG files. Spent culture media was transfered to black-well plates for the LDH assay, and remaining media was sorted at -80 C for later use. Cells were treated with RLT buffer and frozen until shipped for gene expression analysis. Total RNA was isolated from the cell suspension in 75 uL of Buffer RLT (Qiagen, Germantown, MD 20874) by Quintiles/Expression Analysis (Durham, NC) using a custom isolation procedure. Total RNA from each plate well was transferred to a preamplification plate. Fluidigm's 96.96 Dynamic ArrayTM (Fluidigm, Amsterdam, the Netherlands) technology was used for gene expression analyses by quantitative reverse transcription polymerase chain reaction (qRT-PCR, performed by Quintiles/Expression Analysis, Durham, NC)89. Standard TaqManTM Assays (Applied Biosystems/ThermoFisher Scientific, Foster City, CA) were used to assess the expression of 93 genes selected based on their selectivity and sensitivity to important hepatic receptors known to be modulated by environmental chemicals; importance in human hepatocyte functionality; and hepatotoxicity. […]
# Chain of Cytochrome P450 3A4 (Homo sapiens) (P08684 whole entry, looked up): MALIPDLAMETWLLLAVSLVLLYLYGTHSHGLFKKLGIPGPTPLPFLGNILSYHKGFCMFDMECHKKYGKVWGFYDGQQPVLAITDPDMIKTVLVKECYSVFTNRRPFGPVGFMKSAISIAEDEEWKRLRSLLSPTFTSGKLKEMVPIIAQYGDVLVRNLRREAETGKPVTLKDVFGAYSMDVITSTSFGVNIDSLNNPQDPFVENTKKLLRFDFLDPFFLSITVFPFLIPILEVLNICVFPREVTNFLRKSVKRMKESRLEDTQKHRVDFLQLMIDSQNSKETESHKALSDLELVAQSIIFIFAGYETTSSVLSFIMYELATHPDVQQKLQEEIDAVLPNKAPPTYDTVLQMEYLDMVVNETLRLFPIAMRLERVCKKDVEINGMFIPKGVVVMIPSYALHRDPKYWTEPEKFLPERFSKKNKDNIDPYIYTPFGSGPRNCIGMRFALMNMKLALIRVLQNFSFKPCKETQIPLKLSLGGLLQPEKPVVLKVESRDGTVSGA
SMILES,AC50,outcome
CCC(=C(c1ccc(O)cc1)c1ccc(OCCN(C)C)cc1)c1ccccc1,2.51 µM (active),–
CCCCCCCCC(=O)O,–,inactive
CCC(C)(C)C1CCC(O)CC1 (stereo not given),–,inactive
c1ccc2c(c1)ccc1ccccc12,7.1 µM (active),–
CCc1nn(C2CCCCC2)c2cc(C3(C#N)CCC(C(=O)O)CC3)ccc12 (stereo not given),82.2 µM (active),–
O=C(O)Cc1cc(I)c(Oc2cc(I)c(O)c(I)c2)c(I)c1,50.7 µM (active),–
O=c1c(-c2ccc(O)cc2)coc2cc(O)ccc12,–,inactive
ClC1=C(Cl)C(Cl)(Cl)C(Cl)=C1Cl,–,inactive
NC(=O)N1C(=O)C(C(=O)c2cc(Cl)cs2)c2cc(F)c(Cl)cc21 (stereo not given),24.6 µM (active),–
OCCC(F)(F)C(F)(F)C(F)(F)C(F)(F)C(F)(F)C(F)(F)C(F)(F)C(F)(F)F,–,inactive
CC(=O)CC(C)(C)O,–,inactive
CCCCC(CC)COC(=O)CCCCC(=O)OCC(CC)CCCC (stereo not given),–,inactive
Nc1cccc2c(N)cccc12,–,inactive
COC(=O)CCCCC(=O)OC,–,inactive
CC(C)CCCCCCOC(=O)CCCCC(=O)OCCCCCCC(C)C,–,inactive
COCC(C)O (stereo not given),–,inactive
Oc1cccc(O)c1,–,inactive
CCCCCCCCCCCCc1ccccc1S(=O)(=O)O,89.6 µM (active),–
NC(=O)N(O)[C@@H]1C=C[C@H](Oc2cccc(Oc3ccc(F)cc3)c2)C1,72.1 µM (active),–
Cc1oc(-c2ccccc2)nc1CCOc1ccc(C[C@H](Nc2ccccc2C(=O)c2ccccc2)C(=O)O)cc1,12.7 µM (active),–

SMILES,AC50,outcome
CN(C)C=O,–,inactive
OC1CCCCC1,–,inactive
c1ccc2c(c1)Cc1ccccc1-2,–,inactive
CC(=O)NC1(c2cccc(F)c2)CCN(CC[C@@]2(c3ccc(Cl)c(Cl)c3)CN(c3ccccc3)C(=O)CO2)CC1,3.67 µM (active),–
C=C(C)C(=O)OCCC(F)(F)C(F)(F)C(F)(F)C(F)(F)C(F)(F)C(F)(F)F,–,inactive
CCCCCCC(=O)O,–,inactive
Oc1cc2ccccc2c2ccccc12,–,inactive
OCCC(F)(F)C(F)(F)C(F)(F)C(F)(F)C(F)(F)C(F)(F)F,–,inactive
Cc1cc(CCN2CCN(c3nsc4ccccc34)CC2)cc2c1NC(=O)CC2(C)C,92 µM (active),–
CCCCCCCCCCCCCCCS(=O)(=O)Oc1ccccc1,9.56 µM (active),–
CC(C)(C)c1cccc(C(C)(C)C)c1O,–,inactive
CCOC(=O)CC(O)(CC(=O)OCC)C(=O)OCC,–,inactive
COCC(C)OCC(C)O (stereo not given),–,inactive
CCCCOCCO,–,inactive
Cc1cc(C)c(O)c(C)c1,13.7 µM (active),–
COc1ccc([N+](=O)[O-])cc1N,–,inactive
CN1CCC[C@H]1c1cccnc1,–,inactive
CCCCC(CC)COC(=O)CCCCC(=O)OCc1ccccc1 (stereo not given),–,inactive
c1ccc2cc3c(ccc4ccccc43)cc2c1,3.99 µM (active),–
CCN(CC)CCNc1ccc(CNC=O)c2sc3ccc(OC)cc3c(=O)c12,50 µM (active),–

# Reference: PubChem BioAssay (EPA / NIEHS)
